# Screens (PubChem)
# Pf growth 96h – inhibits malaria parasite growth, 96 h; P. falciparum luciferase reporter growth, 96 h; Potency, µM (top dose mostly 28.7 µM), usual class: inhibitors; 6.9% of 320,000 active
#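 Plates of compound plus infected erythrocytes (2% hematocrit, 0.05% parasitemia final) incubate 96 hours, 37 C, 5% CO2. Detection reagent added; reduced luminescence from the parasites' luciferase reporter flags inhibition.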
# Cycloheximide cs – counter-screen hit for Shiga toxin inhibitors, cycloheximide; 12% of 300,000 active; AID 2314; max response, %; cell reporter, cycloheximide protein synthesis inhibition counterscreen; in the data active means max response mostly above about 13%, no sharp cut-off; inactive means mostly below about 14%; further: read at 38.3 µM for the half of the compounds with a filed dose
# Pf growth 48h – P. falciparum growth inhibition at 48 hours (one generation) | P. falciparum luciferase growth in erythrocytes, 48 h | 5.9% of 310,000 active | Potency, µM (highest dose often 28.7 µM), usual class: inhibitors
#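 Erythrocytes infected with P. falciparum carrying an integrated firefly luciferase reporter (2% hematocrit, 0.1% parasitemia final) were exposed to compounds in RPMI 1640 with 0.5% Albumax at 37 C, 5% CO2. Growth inhibition was scored as reduced luminescence.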
# HCMV inh – human cytomegalovirus inhibition. HFF cells, HCMV-luciferase reporter, 72 h; stronger effect = lower value. AID 1259415. 4.5% of 410,000 active. activity change, negative = inhibition, % at 57.5 µM; in the data active means activity change below about -60%; inconclusive means no clear call, values can overlap the other calls; inactive means above about -39%
#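 Screen run at 2 compound doses on HFFs infected with reporter HCMV, MOI 1 PFU/cell. Luciferase activity from cell lysates at 72 h post infection gave inhibition relative to buffer-only and Salinomycin wells.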
# Shiga inhibitor – inhibitors of Shiga toxin in Vero cells. Vero cells, Shiga toxin protein synthesis inhibition reporter. inhibition, % at 38.7 µM. 9.2% of 290,000 active; in the data active means inhibition mostly above about 28%, no sharp cut-off; inactive means mostly below about 43%
# Hits are given with their value; n = inactive; u = inconclusive; x = no result shown. A selection: hits, their analogues and other compounds. The true share with any hit is near 20%. Unless noted, the call rests on the fitted dose curve; in most records, active means well fitted inhibition curve with a large enough effect; inconclusive means small, poorly fitted or top-dose-only effect, or another doubt; inactive means no such curve, though single readings can be large or run the other way.
SMILES,Pf growth 96h,Cycloheximide cs,Pf growth 48h,HCMV inh,Shiga inhibitor
COc1ccc(-c2cc(C(=O)Nc3c(C(=O)c4ccc(C)c(F)c4)oc4ccccc34)no2)cc1,x,x,x,n,x
Cc1ccc2nc(C)c3c(c2c1)N(c1ccc(F)cc1)CC3,13.1µM,n,u,u,n
COc1ccc(-n2c(SCc3cn4c(C)cccc4n3)nc3ccccc3c2=O)cc1OC,u,n,n,n,n
Cc1ccc(C2CCN(C(=S)NC(C)(C)C)C2)cc1 (configuration not stated),u,31,n,n,76
CCCN1C/C(=C/c2ccc3c(c2)OCO3)C(=O)/C(=C/c2ccc3c(c2)OCO3)C1,1.9µM,n,n,n,n
CC1(COc2ccc(CC3SC(=O)NC3=O)cc2)CCCCC1 (configuration not stated),n,x,n,x,x
Cc1ccc(O)c(C(=O)c2cnc3c(c2)c(=O)n(C)c(=O)n3C)c1,10µM,n,u,n,n
Cc1c(C(=O)N2CCC(n3nccc3NC(=O)C3CC3)CC2)[nH]c2ccc(Cl)cc12,u,n,n,n,n
CCOC(=O)C1(Cc2cccc(Cl)c2)CCCN(C(=O)c2cc(C)on2)C1 (configuration not stated),n,28.3,n,n,59.4
CCOC(=O)c1c(NC(=O)COc2cccc3c2CCN(CC)C3=O)sc2c1CCC2,u,n,n,-80,n
COc1ccc2[nH]c(C(=O)N3CCC(CO)(Cc4cccc(C(F)(F)F)c4)CC3)c(C)c2c1,u,n,u,n,n
O=C(CNCc1ccccc1Cl)Nc1ccc2c(c1)OCCO2,n,44.7,n,n,87.3
CCOc1ccc(CCNC(=O)c2ccc3nc(N4CCC(C)CC4)sc3c2)cc1OCC,x,x,x,n,x
CCOC(=O)c1cc2c(=O)n3ccccc3nc2n(Cc2ccco2)c1=NC(=O)c1ccc(OC)cc1,n,n,9.3µM,u,n
COC(=O)C1=CN(c2cccc(Cl)c2)C=C(C(=O)OC)C1c1cccc(OC)c1,n,n,12µM,n,n
COc1cc(C(=O)Oc2cc(C)cc(C)c2)cc(OC)c1OC,n,n,15µM,n,n
COc1ccc(OC)c(NC(=O)CC(=O)Nc2ccc3nc4n(c(=O)c3c2)CCCCC4)c1,x,x,x,n,x
CC(=O)c1cccc(NC(=O)c2noc3c2CSc2ccccc2-3)c1,x,x,x,n,x
Cc1ccc(Cn2cc(/C=C(/C#N)C(=O)Nc3cccc(Cl)c3)c3ccccc32)cc1,x,x,x,n,x
CCn1c2ccccc2c2cc(NC(=O)COc3ccc(OC)cc3)ccc21,n,n,n,n,n
CCCCN=C1NN=C(c2cccc([N+](=O)[O-])c2)CS1,n,24.3,n,n,83.6
O=[N+]([O-])c1cccc(-c2ccc(SCc3cccnc3)nn2)c1,n,44,n,n,n
O=C1NC(=O)C2(Cc3ccccc3N3CCCC32)C(=O)N1c1cccc(Cl)c1 (configuration not stated),2.33µM,n,n,n,n
COc1ccc(-c2cc(C(=O)OCC(=O)N3CCOCC3)c3ccccc3n2)cc1,x,x,x,n,x
CCc1ccc(CN2CCc3nc(Nc4ccccc4)ncc3C2)cc1,x,x,x,n,x
SMILES,Pf growth 96h,Cycloheximide cs,Pf growth 48h,HCMV inh,Shiga inhibitor
COc1cc(OC)cc(-c2nc3ccccc3s2)c1,n,46,n,n,72
Cc1ccc(NC(=O)C2OCCc3ccccc32)cc1C (configuration not stated),n,37,n,n,100
CC(C)NC(=O)c1ccc(-c2ccccc2C(F)(F)F)o1,n,43.5,n,n,93.4
Cc1ccc(C(C)C)c(OCc2nc(-c3nonc3N)no2)c1,4.7µM,28,x,u,101
CNC(=S)N1CCN(c2nc(-c3ccc(Cl)cc3)cs2)CC1,7.38µM,16.0,u,u,n
Oc1cc(O)cc(/C=C/c2ccc(O)cc2O)c1,n,x,n,x,x
COc1ccc(C(=O)c2c3ccc(C(F)(F)F)cc3[n+]([O-])n2CCCC(N)=O)cc1,u,x,u,n,x
CC(C)CN1CCNC(=O)C1CC(=O)NCCc1cnn(-c2ccccc2)c1 (configuration not stated),u,n,n,n,n
Cc1ccc(CS(=O)(=O)Cc2ccc(C(=O)NCCCN3CC(C)CC(C)C3)o2)cc1 (configuration not stated),n,n,u,n,n
CCOC(=O)c1c(C)c(-c2ccccc2)n(CC(=O)NCc2ccccc2)c1C,x,x,x,n,x
COc1cccc(NS(=O)(=O)c2c(C)n(C)c(=O)n(C)c2=O)c1,n,n,n,-70,n
C=C1CCN(C(C)C(=O)OCc2cccc(C)c2)S(=O)(=O)c2ccccc21 (configuration not stated),x,n,x,x,n
COCCCn1cc(CN2CC(N3CCN(Cc4ccccc4F)CC3)CS2(=O)=O)nn1 (configuration not stated),x,x,x,n,x
COC(=O)c1[nH]c2ccccc2c1NC(=O)CN1CCN(C/C=C/c2ccccc2)CC1,n,n,x,-61,n
CC1CCCN(c2ncnc3c2cnn3-c2ccccc2)C1 (configuration not stated),n,20,n,u,n
COC(CN(C(=O)CCl)C(C(=O)NC1CCCC(C)C1C)c1ccc(C)cc1)OC (configuration not stated),u,n,n,x,n
CCn1cc(S(=O)(=O)NC2CCCCC2)cn1,u,n,n,-60,n
CN(C)C=NC(=O)c1ccc(N2CCN(c3ncc(C(F)(F)F)cc3Cl)CC2)cc1,n,n,n,n,n
COc1ccc(CNC(=O)CN2C(=O)NC3(CCCc4sccc43)C2=O)cc1OC (configuration not stated),4.1µM,x,u,n,x
COc1ccc(C(CNC(=O)C(CCSC)NC(=O)c2ccccc2OC)N2CCCCC2)cc1 (configuration not stated),11.7µM,n,u,n,n
COc1ccc(CC(=O)N[C@@H]2c3ccccc3CC[C@H]2OCc2ccccc2)cc1,x,x,x,n,x
Cc1ccc(NC2CCCN(C(=O)c3cnsn3)C2)cc1C (configuration not stated),n,n,n,n,n
O=C(Nc1ccc(NC(=S)NC(=O)c2ccccc2F)cc1)c1cccs1,u,n,u,u,n
C/C=C(/C)C(=O)O[C@@H]1c2c(ccc3ccc(=O)oc23)OC(C)(C)[C@@H]1OC(=O)/C(C)=C\C,6.6µM,n,6.6µM,n,n
Cc1cc(Nc2cccc(C(F)(F)F)c2)nc2ccc(NC(=O)Cc3ccc(Cl)cc3)cc12,x,x,x,-103,x
SMILES,Pf growth 96h,Cycloheximide cs,Pf growth 48h,HCMV inh,Shiga inhibitor
O=C(c1cc(F)c(F)cc1Cl)N1CCN(c2ncccn2)CC1,5.2µM,n,n,n,n
O=C(NCCCN1CCCC1)c1ccc2c(c1)N(Cc1cccc(Cl)c1)C(=O)c1ccccc1S2=O (configuration not stated),n,n,3.3µM,n,n
CCOC(=O)/C(=N\Nc1ccc(Br)cc1)N1CC(C)OC(C)C1 (configuration not stated),n,n,u,x,n
N#Cc1cc2c(nc1SCc1ccc(Cl)nc1)CCCCC2,u,n,u,u,n
Nc1nnc(SCC(=O)NNC(=O)c2ccc(Cl)cc2)s1,n,x,n,-73,x
Cc1cc(Nc2ccc(C)c(F)c2)n2ncnc2n1,n,n,1.47µM,n,n
Cc1cc(OCc2ccc(C(=O)n3cccn3)o2)ccc1Cl,n,29.6,n,n,65.0
CC(Oc1cc2oc(=O)c3c(c2cc1Cl)CCC3)C(=O)NC1CC(C)(C)NC(C)(C)C1 (configuration not stated),u,n,13µM,n,n
